# Values without a mark were called inactive.
# Tested on: RAW-Dual (murine macrophage reporter line)
# Experiment: viability score (confluency relative to resting cells, overnight) (fraction); higher = more viable, active = viable (0.7 or more)
# Conditions: modulator concentration 10 µM
# Outline: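 Two confluency masks, generated with IncuCyte software over all imaged wells, were applied to IncuCyte images of RAW-Dual macrophages. The cells, in 384-well plates, had been exposed overnight to 10 μM final compound. The viability score is confluency as a fraction of resting cells, and a compound met the cutoff only with both masks above 70% of resting cells.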
row,Structure (SMILES),viability score
1,CN(C)CCNC(=O)C(=O)NC(c1ccccc1)c1ccccc1,0.996 (active)
2,Cc1ccsc1C(=CCCN1CCC[C@@H](C(=O)O)C1)c1sccc1C,0.997 (active)
3,O=C1c2ccccc2C(=O)C1c1ccncc1,0.994 (active)
4,Oc1c2c(nc3cc(-c4ccc(Cl)cc4)nn13)CCS2,0.998 (active)
5,CC(C(=O)N1CCN(S(=O)(=O)C2CC2)CC1)n1nc2c(cc1=O)CCC2 (stereo not given),1.01 (active)
6,COc1ccc2c(C)nc(Nc3nc(C)cc(-c4ccccc4)n3)nc2c1,1.03 (active)
7,COC(CNC(=O)c1cccc(Br)c1)c1ccccc1C (stereo not given),1 (active)
8,COc1ccc(OC)c(C2CC(c3ccc(Cl)cc3)=NN2S(C)(=O)=O)c1 (stereo not given),0.986 (active)
9,Cc1nc[nH]c1CN1CCc2c(c3ccccc3n2C)C1=O.Cl,1 (active)
10,CC(=NNC(=O)CSc1nc2ccccc2n1Cc1ccccc1)c1ccc(Cl)cc1,1.02 (active)
11,CN1CCN(C2=C(Cl)C(=O)N(c3cccc(Cl)c3)C2=O)CC1,0.993 (active)
12,CC(=O)C1CCC2C3CC=C4CC(O)CCC4(C)C3CCC12C (stereo not given),0.986 (active)
13,CC(C)CNC(=O)C(=O)Nc1ccc(C(C)C)cc1,1 (active)
14,COc1ccc(CCNCC(O)COc2cccc(C)c2)cc1OC.Cl (stereo not given),0.985 (active)
15,CCOc1ccc(C=c2sc3nc4ccccc4n3c2=O)cc1Cl,0.998 (active)
16,O=C(CCCN1CCC(O)(c2ccc(Br)cc2)CC1)c1ccc(F)cc1 [Prestw-509],0.998 (active)
17,CC(=O)Nc1ccc(S(=O)(=O)N2CCC(Oc3nc(C)cc(C)n3)C2)cc1 (stereo not given),0.998 (active)
18,Cc1cc(C)n(CC2CCN(Cc3ccc(Br)cc3)CC2)n1,0.626
19,C#CCCCCCCCCCCCC(=O)CC(O)COC(C)=O (stereo not given),0.849 (active)
20,COc1ccc(-n2cnc3cc(NC(C)=O)ccc32)cc1,1.01 (active)

row,Structure (SMILES),viability score
1,COC1CC2CCC(C1)N2S(=O)(=O)c1ccc(Br)cc1 (stereo not given),1.01 (active)
2,CN(C)C(=O)c1cc2cnc(Nc3ccc(N4CCNCC4)cn3)nc2n1C1CCCC1,0.711 (active)
3,CCCOc1ccc(-c2ccc(-c3nc(Cc4ccc(OC)c(OC)c4)no3)cc2)cc1,1.01 (active)
4,CCOC(=O)C1=C(C)NC(=O)N(C(C)=O)C1c1ccc(Br)cc1 (stereo not given),0.621
5,O=C(Nc1ccccn1)c1ccc(OCC2CCCO2)nc1 (stereo not given),0.997 (active)
6,O=c1[nH]nc(Br)c(=O)[nH]1,0.992 (active)
7,O=C(O)CCCN1CCC(O[C@@H](c2ccc(Cl)cc2)c2ccccn2)CC1.O=S(=O)(O)c1ccccc1,0.985 (active)
8,COc1cc2c(cc1Cc1cccc(Cl)c1F)c(=O)c(C(=O)O)cn2[C@H](CO)C(C)C,0.936 (active)
9,CC1CC(=O)C2=C(C1)OC(N)=C(C#N)C2c1cccc2ccccc12 (stereo not given),1 (active)
10,COc1ccc(Br)c(C(=O)N2CCOCC2CO)c1 (stereo not given),0.951 (active)
11,COC(=O)c1ccc(N2C(=O)c3ccc(Oc4cccc([N+](=O)[O-])c4)cc3C2=O)cc1,1.02 (active)
12,CC(C)NCC(O)COc1ccccc1C(C)(C)C.Cl (stereo not given),0.922 (active)
13,COc1ccc([C@H]2CNC(=O)C2)cc1OC1CCCC1,0.982 (active)
14,Cc1c(C)c2c(c(C)c1O)CCC(C)(CCCC(C)CCCC(C)CCCC(C)C)O2 (stereo not given),0.987 (active)
15,Oc1ccc(O)cc1,0.909 (active)
16,Cc1c(C)n2c3c(=O)n(Cc4ccccc4F)c(=O)n(C)c3nc2n1CCCN1CCOCC1,1.01 (active)
17,CCOc1ccc(CN(CCc2ccc3c(c2)OCO3)Cc2cccc3ccccc23)cc1,0.998 (active)
18,Cc1ccc(O)c([C@H](CCN(C(C)C)C(C)C)c2ccccc2)c1.O=C(O)[C@H](O)[C@@H](O)C(=O)O,0.979 (active)
19,CCOC(=O)N(CC(=O)OC)CP(=O)(O)C(Cc1ccccc1)C(=O)O (stereo not given),1 (active)
20,COC(=O)CNC(c1ccccc1)c1cc(Br)ccc1NC(=O)c1ccccc1Br (stereo not given),0.988 (active)

# Source: the supplement of paper PMC10646978
